# Tests used:
# Test in all cases: DAPPL (digital affinity profiling via proximity ligation, sequencing); 10 mM Tris-HCl pH 7.5, 50 mM NaCl, 1 mM DTT, 4% glycerol, room temperature, 30 min; GST-TFs on glutathione beads, 16-mer random dsDNA library, 0.1% formaldehyde crosslink after washing; high values mean tight binding
# FLI1 = target: T1, FLI1 (Homo sapiens, UniProt Q01543 1-452); conditions: protein: recombinant; tags: N-terminal GST; dsDNA, one strand shown
# T1 sequence: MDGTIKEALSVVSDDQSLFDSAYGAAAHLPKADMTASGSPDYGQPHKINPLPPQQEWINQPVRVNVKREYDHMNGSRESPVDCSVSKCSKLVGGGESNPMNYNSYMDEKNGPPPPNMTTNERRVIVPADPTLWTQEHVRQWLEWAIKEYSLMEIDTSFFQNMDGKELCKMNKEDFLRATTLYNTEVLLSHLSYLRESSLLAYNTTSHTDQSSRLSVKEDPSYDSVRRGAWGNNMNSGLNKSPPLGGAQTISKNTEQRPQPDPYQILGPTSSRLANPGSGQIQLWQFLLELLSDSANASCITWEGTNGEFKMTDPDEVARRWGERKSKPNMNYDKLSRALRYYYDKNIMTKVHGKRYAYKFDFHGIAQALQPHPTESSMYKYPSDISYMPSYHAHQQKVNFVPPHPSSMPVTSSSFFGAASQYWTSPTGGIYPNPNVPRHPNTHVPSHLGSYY
# Procedure, shortened: (§1)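 In yeast, human transcription factors were expressed with a GST fusion, then pulled down on glutathione beads and given DNA barcodes. Pooled with a tag-only sample, they were exposed to 200 nmole of a 16-mer random double-stranded DNA library (Tris/NaCl/DTT/glycerol buffer, room temperature, 30 min), washed, crosslinked with 0.1% formaldehyde, proximity-ligated using BsaI/T4 ligase for 1 h at 37 °C, PCR-amplified and read on an Illumina NextSeq500. Each hexamer's frequency of reads for a factor, divided by the matching frequency for the tag-only sample, gives the binding signal.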
# ELK1 = target: T2, ELK1 (Homo sapiens, UniProt P19419 1-428); conditions: protein: recombinant; tags: N-terminal GST; dsDNA, one strand shown
# T2 sequence: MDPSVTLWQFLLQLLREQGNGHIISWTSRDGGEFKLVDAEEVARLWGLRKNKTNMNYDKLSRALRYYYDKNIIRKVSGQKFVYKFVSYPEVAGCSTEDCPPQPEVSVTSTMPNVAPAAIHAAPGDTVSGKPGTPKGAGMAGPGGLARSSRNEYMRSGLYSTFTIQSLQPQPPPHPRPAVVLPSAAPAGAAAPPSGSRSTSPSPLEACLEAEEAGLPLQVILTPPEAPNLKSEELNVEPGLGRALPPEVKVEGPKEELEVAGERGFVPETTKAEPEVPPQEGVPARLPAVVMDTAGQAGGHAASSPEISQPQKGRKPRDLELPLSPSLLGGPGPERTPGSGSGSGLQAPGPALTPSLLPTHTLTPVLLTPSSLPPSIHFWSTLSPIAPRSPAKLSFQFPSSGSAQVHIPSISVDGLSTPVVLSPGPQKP
# Procedure, shortened: as §1
# GABPA = target: T3, GABPA (Homo sapiens, UniProt Q06546 1-454); conditions: protein: recombinant; tags: N-terminal GST; dsDNA, one strand shown
# T3 sequence: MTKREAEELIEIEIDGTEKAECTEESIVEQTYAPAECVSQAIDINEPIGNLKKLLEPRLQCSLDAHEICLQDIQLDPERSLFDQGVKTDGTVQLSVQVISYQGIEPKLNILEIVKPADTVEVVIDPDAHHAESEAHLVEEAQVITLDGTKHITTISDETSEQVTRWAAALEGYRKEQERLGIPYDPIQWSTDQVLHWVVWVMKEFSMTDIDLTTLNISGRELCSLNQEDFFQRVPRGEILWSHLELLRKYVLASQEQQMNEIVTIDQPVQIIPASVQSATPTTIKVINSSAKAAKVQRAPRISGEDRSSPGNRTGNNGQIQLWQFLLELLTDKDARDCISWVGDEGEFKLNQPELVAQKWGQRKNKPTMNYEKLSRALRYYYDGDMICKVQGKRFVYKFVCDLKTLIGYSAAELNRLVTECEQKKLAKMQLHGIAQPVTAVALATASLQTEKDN
# Procedure, shortened: as §1
# ERG = target: T4, ERG (Homo sapiens, UniProt P11308 1-479); conditions: protein: recombinant; tags: N-terminal GST; dsDNA, one strand shown
# T4 sequence: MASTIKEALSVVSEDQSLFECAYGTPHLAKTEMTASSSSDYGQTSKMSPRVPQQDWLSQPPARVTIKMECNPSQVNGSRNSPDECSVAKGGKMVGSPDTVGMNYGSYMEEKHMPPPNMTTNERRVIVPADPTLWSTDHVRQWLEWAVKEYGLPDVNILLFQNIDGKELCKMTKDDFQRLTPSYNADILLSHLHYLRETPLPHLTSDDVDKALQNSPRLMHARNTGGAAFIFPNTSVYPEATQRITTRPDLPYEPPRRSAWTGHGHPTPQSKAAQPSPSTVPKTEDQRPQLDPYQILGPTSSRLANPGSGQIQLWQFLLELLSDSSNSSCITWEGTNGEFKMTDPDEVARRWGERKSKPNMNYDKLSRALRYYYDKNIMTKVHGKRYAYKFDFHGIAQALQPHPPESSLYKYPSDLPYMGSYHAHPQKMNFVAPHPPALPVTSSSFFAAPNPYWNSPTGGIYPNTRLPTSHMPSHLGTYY
# Procedure, shortened: as §1
# ELF1 = ELF1 (Homo sapiens, UniProt P32519 1-619); conditions: protein: recombinant; tags: N-terminal GST; dsDNA, one strand shown
# ELF1, sequence (P32519 whole entry): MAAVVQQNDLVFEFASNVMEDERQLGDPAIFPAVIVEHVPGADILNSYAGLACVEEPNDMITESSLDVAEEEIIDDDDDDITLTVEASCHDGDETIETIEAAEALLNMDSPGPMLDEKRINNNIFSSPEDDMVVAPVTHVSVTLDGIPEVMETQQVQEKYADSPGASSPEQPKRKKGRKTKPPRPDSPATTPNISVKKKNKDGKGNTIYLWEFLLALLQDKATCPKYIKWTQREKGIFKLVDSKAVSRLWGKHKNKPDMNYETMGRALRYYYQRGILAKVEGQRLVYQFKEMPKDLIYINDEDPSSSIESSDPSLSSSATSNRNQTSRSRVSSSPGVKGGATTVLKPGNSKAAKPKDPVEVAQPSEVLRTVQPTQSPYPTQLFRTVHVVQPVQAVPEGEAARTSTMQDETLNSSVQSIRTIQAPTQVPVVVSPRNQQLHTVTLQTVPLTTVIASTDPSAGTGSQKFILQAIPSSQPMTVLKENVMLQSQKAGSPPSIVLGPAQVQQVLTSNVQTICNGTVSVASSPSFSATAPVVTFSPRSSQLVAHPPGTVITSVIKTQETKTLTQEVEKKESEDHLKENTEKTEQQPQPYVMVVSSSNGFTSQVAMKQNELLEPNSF
# Procedure, shortened: as §1
# EHF = target: T5, EHF (Homo sapiens, UniProt Q9NZC4 1-300); conditions: protein: recombinant; tags: N-terminal GST; dsDNA, one strand shown
# T5 sequence: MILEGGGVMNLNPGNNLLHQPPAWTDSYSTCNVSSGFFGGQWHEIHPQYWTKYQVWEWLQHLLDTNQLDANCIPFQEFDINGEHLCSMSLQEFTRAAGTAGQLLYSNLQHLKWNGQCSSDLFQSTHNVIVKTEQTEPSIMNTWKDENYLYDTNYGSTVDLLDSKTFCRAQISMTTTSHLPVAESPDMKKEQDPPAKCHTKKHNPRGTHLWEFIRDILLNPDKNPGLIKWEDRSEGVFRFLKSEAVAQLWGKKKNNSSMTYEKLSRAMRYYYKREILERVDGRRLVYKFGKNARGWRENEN
# Procedure, shortened: as §1
# SPI1 = SPI1 (Homo sapiens, UniProt P17947 1-270); conditions: protein: recombinant; tags: N-terminal GST; dsDNA, one strand shown
# Procedure, shortened: as §1
# SPIB = SPIB (Homo sapiens, UniProt Q01892 1-262); conditions: protein: recombinant; tags: N-terminal GST; dsDNA, one strand shown
# SPIB, sequence (Q01892 whole entry): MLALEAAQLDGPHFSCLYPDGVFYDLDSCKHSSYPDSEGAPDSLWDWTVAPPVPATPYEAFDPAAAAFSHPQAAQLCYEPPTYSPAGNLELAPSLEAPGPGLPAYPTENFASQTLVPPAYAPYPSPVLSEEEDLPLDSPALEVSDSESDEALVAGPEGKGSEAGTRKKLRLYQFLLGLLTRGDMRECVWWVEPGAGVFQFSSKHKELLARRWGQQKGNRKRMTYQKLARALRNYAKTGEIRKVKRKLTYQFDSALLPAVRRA
# Procedure, shortened: as §1
# ELK3 = target: T6, ELK3 (Homo sapiens, UniProt P41970 1-407); conditions: protein: recombinant; tags: N-terminal GST; dsDNA, one strand shown
# T6 sequence: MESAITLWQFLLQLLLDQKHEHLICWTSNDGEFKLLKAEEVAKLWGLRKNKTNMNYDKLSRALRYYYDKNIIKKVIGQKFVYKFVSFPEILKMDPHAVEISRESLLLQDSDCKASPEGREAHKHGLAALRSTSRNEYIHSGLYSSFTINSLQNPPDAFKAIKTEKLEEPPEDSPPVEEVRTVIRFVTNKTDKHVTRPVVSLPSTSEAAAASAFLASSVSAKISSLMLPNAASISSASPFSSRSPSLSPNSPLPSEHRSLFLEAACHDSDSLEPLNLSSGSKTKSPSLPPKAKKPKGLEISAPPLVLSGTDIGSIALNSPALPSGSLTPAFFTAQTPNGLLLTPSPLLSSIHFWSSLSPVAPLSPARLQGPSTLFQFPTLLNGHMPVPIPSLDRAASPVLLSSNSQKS
# Procedure, shortened: as §1
# FEV = target: T7, FEV (Homo sapiens, UniProt Q99581 1-238); conditions: protein: recombinant; tags: N-terminal GST; dsDNA, one strand shown
# T7 sequence: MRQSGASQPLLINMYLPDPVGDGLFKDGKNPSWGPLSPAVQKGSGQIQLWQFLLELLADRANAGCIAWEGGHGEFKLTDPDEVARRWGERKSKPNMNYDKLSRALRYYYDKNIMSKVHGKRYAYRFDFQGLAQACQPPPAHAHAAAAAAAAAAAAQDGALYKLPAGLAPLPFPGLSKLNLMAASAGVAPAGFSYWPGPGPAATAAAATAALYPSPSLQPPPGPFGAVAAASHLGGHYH
# Procedure, shortened: as §1
# ETV5 = ETV5 (Homo sapiens, UniProt P41161 1-510); conditions: protein: recombinant; tags: N-terminal GST; dsDNA, one strand shown
# ETV5, sequence (P41161 whole entry): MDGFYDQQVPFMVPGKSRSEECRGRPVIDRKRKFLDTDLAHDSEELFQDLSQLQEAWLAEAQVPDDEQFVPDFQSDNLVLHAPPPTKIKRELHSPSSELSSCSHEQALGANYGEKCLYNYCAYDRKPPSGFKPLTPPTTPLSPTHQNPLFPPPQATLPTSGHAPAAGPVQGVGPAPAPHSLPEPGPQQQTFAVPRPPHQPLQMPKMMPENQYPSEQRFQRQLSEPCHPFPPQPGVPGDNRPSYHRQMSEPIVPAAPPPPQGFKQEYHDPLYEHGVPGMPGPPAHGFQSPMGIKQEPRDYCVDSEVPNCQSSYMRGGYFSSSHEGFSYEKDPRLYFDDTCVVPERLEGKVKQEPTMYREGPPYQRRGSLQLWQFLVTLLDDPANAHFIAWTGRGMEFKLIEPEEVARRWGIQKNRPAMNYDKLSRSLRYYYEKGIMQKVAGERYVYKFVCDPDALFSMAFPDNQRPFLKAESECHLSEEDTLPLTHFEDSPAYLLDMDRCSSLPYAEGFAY
# Procedure, shortened: as §1
# HSF1 = HSF1 (Homo sapiens, UniProt Q00613 1-529); conditions: protein: recombinant; tags: N-terminal GST; chain copies: 3; dsDNA, one strand shown
# HSF1, sequence (Q00613 whole entry): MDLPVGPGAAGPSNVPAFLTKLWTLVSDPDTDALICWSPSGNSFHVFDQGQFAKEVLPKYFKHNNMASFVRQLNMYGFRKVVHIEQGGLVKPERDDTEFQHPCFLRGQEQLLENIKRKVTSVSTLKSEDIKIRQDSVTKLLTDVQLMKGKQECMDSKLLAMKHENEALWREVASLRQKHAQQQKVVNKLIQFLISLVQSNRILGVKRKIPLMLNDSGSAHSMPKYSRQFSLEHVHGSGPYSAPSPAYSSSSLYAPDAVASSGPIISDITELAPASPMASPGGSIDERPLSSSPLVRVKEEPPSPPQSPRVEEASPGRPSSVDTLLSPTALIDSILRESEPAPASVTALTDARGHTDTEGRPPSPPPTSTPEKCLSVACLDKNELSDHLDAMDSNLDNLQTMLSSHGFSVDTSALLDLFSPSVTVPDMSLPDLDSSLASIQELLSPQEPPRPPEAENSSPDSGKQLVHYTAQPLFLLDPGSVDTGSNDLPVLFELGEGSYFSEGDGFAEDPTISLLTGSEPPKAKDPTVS
# Procedure, shortened: as §1
# SPIC = target: T8, SPIC (Homo sapiens, UniProt Q8N5J4 1-248); conditions: protein: recombinant; tags: N-terminal GST; dsDNA, one strand shown
# T8 sequence: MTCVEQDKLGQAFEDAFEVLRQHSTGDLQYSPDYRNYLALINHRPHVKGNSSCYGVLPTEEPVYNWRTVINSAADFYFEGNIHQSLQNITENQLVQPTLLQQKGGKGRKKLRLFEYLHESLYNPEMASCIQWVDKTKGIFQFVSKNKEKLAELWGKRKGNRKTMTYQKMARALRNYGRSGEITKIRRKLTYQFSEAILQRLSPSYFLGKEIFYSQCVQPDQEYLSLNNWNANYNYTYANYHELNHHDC
# Procedure, shortened: as §1
# ELF4 = ELF4 (Homo sapiens, UniProt Q99607 1-663); conditions: protein: recombinant; tags: N-terminal GST; dsDNA, one strand shown
# ELF4, sequence (Q99607 whole entry): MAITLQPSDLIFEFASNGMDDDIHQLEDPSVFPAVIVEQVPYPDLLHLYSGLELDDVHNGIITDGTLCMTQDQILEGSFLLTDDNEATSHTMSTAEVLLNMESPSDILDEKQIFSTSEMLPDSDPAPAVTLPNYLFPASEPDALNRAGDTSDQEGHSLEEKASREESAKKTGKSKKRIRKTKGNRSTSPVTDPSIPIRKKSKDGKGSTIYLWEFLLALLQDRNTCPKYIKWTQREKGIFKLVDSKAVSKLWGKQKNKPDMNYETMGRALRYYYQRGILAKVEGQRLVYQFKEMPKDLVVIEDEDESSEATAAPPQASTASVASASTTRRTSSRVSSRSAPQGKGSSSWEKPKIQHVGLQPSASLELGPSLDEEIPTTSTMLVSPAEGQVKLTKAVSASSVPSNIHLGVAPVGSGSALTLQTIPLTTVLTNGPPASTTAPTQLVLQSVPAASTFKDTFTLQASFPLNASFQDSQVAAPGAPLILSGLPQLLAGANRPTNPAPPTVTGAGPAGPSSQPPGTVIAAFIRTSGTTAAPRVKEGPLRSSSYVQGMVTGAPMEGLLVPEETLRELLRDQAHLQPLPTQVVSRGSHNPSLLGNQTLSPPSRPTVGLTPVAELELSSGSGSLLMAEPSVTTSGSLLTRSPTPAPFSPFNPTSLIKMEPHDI
# Procedure, shortened: as §1
# ELK4 = target: T9, ELK4 (Homo sapiens, UniProt P28324-2 1-405); conditions: protein: recombinant; tags: N-terminal GST; dsDNA, one strand shown
# T9 sequence: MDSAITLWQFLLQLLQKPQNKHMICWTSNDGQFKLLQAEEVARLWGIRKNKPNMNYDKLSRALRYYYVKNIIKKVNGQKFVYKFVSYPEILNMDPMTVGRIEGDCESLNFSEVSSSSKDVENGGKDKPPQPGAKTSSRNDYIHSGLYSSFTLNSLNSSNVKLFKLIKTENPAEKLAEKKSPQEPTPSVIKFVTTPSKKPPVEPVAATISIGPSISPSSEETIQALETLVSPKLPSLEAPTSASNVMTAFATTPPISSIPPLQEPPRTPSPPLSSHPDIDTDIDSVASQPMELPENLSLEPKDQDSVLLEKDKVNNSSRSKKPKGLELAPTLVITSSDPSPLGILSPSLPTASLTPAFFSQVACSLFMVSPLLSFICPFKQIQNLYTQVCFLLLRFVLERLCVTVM
# Procedure, shortened: as §1
# ETV2 = target: T10, ETV2 (Homo sapiens, UniProt O00321 1-342); conditions: protein: recombinant; tags: N-terminal GST; dsDNA, one strand shown
# T10 sequence: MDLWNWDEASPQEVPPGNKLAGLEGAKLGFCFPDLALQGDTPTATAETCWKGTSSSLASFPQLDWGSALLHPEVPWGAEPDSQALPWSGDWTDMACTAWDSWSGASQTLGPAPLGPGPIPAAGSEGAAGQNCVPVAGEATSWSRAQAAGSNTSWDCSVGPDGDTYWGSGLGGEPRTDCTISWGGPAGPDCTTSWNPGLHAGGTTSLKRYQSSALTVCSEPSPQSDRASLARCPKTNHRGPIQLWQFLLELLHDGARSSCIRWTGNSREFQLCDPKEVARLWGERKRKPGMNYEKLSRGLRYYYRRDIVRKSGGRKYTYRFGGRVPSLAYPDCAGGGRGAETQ
# Procedure, shortened: as §1
# ELF3 = target: T11, ELF3 (Homo sapiens, UniProt P78545 1-371); conditions: protein: recombinant; tags: N-terminal GST; dsDNA, one strand shown
# T11 sequence: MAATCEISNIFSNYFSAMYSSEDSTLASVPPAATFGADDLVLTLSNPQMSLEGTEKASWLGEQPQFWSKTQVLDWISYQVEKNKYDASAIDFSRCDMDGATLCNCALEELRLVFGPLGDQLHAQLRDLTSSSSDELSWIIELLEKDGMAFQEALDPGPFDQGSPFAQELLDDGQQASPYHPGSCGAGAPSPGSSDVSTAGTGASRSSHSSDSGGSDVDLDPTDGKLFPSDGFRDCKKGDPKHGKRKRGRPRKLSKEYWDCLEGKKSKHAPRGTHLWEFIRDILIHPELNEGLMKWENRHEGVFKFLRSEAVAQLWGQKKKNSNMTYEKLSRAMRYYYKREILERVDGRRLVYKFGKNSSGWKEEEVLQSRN
# Procedure, shortened: as §1
# CRX = CRX (Homo sapiens, UniProt O43186 1-299); conditions: protein: recombinant; tags: N-terminal GST; dsDNA, one strand shown
# CRX, sequence (O43186 whole entry): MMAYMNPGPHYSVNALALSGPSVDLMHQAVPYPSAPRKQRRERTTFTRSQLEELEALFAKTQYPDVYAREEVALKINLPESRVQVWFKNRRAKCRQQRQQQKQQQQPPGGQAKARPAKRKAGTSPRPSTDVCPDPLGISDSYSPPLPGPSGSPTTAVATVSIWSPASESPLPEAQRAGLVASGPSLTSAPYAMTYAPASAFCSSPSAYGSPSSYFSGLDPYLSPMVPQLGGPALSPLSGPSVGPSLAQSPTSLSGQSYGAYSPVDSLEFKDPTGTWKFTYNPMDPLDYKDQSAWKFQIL
# Procedure, shortened: as §1
# ETV1 = ETV1 (Homo sapiens, UniProt P50549 1-477); conditions: protein: recombinant; tags: N-terminal GST; dsDNA, one strand shown
# ETV1, sequence (P50549 whole entry): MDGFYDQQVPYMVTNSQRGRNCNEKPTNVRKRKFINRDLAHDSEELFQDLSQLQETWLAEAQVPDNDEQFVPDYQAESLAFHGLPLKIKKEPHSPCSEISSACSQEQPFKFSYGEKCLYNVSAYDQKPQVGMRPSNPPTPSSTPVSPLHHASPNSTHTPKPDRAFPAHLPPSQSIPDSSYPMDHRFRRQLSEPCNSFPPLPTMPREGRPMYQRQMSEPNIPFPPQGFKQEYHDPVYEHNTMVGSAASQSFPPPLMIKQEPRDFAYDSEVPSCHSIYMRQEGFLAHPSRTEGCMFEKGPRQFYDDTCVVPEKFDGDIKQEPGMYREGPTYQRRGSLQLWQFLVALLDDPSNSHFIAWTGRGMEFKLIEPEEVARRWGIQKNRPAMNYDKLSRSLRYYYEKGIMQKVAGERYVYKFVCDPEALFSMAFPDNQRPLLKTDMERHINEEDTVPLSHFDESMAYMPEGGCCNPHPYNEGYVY
# Procedure, shortened: as §1
sequence,measurement,setting,value
GTTTCC,binding signal,FLI1,"2.66 fold enrichment (6-mer frequency, TF over GST control)"
same,binding signal,ELK1,"2.9 fold enrichment (6-mer frequency, TF over GST control)"
same,binding signal,GABPA,"2.56 fold enrichment (6-mer frequency, TF over GST control)"
same,binding signal,ERG,"3.43 fold enrichment (6-mer frequency, TF over GST control)"
same,binding signal,ELF1,"2.58 fold enrichment (6-mer frequency, TF over GST control)"
same,binding signal,EHF,"2.77 fold enrichment (6-mer frequency, TF over GST control)"
same,binding signal,SPI1,"2.67 fold enrichment (6-mer frequency, TF over GST control)"
same,binding signal,SPIB,"2.84 fold enrichment (6-mer frequency, TF over GST control)"
same,binding signal,ELK3,"2.9 fold enrichment (6-mer frequency, TF over GST control)"
same,binding signal,FEV,"3.32 fold enrichment (6-mer frequency, TF over GST control)"
same,binding signal,ETV5,"3.01 fold enrichment (6-mer frequency, TF over GST control)"
same,binding signal,HSF1,"1.42 fold enrichment (6-mer frequency, TF over GST control)"
same,binding signal,SPIC,"2.6 fold enrichment (6-mer frequency, TF over GST control)"
same,binding signal,ELF4,"2.56 fold enrichment (6-mer frequency, TF over GST control)"
same,binding signal,ELK4,"2.16 fold enrichment (6-mer frequency, TF over GST control)"
same,binding signal,ETV2,"2.42 fold enrichment (6-mer frequency, TF over GST control)"
same,binding signal,ELF3,"2.55 fold enrichment (6-mer frequency, TF over GST control)"
same,binding signal,CRX,"1.08 fold enrichment (6-mer frequency, TF over GST control)"
same,binding signal,ETV1,"2.65 fold enrichment (6-mer frequency, TF over GST control)"

# Reference: publication PMC7862700, “An all-to-all approach to the identification of sequence-specific readers for epigenetic DNA modifications on cytosine”
